Activity calls are given as the source filed them.
Columns and labels:
[1] = anti-His antibody binders, primary screen, artefact control for SMM control protein annotation, biochemical, small-molecule microarray, 635 nm fluorescence (AID 1128); settings: anti-His Alexa647 antibody binding, higher = more signal;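 also: score merges feature fluorescence with signal-to-noise for each printed compound spot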
[2] = tested on: Human papillomavirus type 1a E7 protein (residues 1-88); assay: HPV1a E7 small-molecule binders, primary screen, biochemical, small-molecule microarray, residues 1-88, 635 nm (AID 1129); settings: small-molecule microarray binding, fluorescence 635 nm; higher = more signal
[3] = target: Focal adhesion kinase 1 (Homo sapiens) (UniProt Q05397); assay: small-molecule microarray binders of FAK, primary screen, biochemical, 635/667 nm fluorescence, BSA, DTT (AID 1130); settings: PTK2 binding, 635 nm fluorescence, higher = more signal;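 also: composite of spot emission at 667 nm and signal to noise over triplicate slides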
[4] = tested on: Fibrinogen (Alexa647-labelled); assay: fibrinogen binders on compound microarrays, profiling panel, artefact control for SMM control-protein annotation, biochemical, small-molecule microarray, 635/667 nm fluorescence (AID 1131); settings: fibrinogen-A647 binding fluorescence, higher = more signal;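 also: z-score merges 667 nm fluorescence with per-spot signal-to-noise over triplicate slides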
[5] = target: Follistatin (Homo sapiens) (UniProt P19883); assay: follistatin binders on small-molecule microarrays, primary screen, biochemical, small-molecule microarray, 635/667 nm fluorescence (AID 1132); settings: FST binding, 635 nm fluorescence, higher = more signal
[6] = target: Fibroblast growth factor 2 (Homo sapiens) (UniProt P09038); assay: FGF2 binders on small-molecule microarrays, primary screen, biochemical, small-molecule microarray, 635/667 nm fluorescence (AID 1133); settings: small-molecule microarray binding, FGF2, fluorescence 635/667; higher = more signal
[7] = mitochondrial membrane potential change in A549 cells, profiling panel, cell-based, JC-1 fluorescence, basal, 24 h, 100 nL (AID 1138); settings: higher = more signal;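 also: A549 lung adenocarcinoma cells under basal conditions with no added stimulus; test concentration not given here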
Lefty1 = Lefty1 binders on small-molecule microarrays, primary screen, biochemical, small-molecule microarray, 635/667 nm fluorescence (AID 1139); settings: small-molecule microarray binding, fluorescence 635/667; higher = more signal
[8] = tested on: wheat germ agglutinin (Triticum aestivum), Alexa647-labelled; assay: wheat germ agglutinin binders on compound microarrays, profiling panel, artefact control for SMM control-protein annotation, biochemical, small-molecule microarray, 635/667 nm fluorescence (AID 1140); settings: WGA-A647 binding, 635 nm fluorescence, higher = more signal;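 also: score merges 667 nm feature emission with signal to noise over triplicate slides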
[9] = target: Luciferin 4-monooxygenase (Photinus pyralis) (UniProt P08659); assay: firefly luciferase enzyme inhibitors, primary screen, biochemical, luminescence, purified enzyme, 2006 set (AID 1141); settings: SteadyGlo luminescence, 30 min, higher = more signal, called active from +8 up or from −8 down;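 also: cell-free assay with purified firefly luciferase at 100 ng per well in PBS; test concentration not given here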
Sequence of Luciferin 4-monooxygenase (Photinus pyralis) (P08659 whole entry, looked up): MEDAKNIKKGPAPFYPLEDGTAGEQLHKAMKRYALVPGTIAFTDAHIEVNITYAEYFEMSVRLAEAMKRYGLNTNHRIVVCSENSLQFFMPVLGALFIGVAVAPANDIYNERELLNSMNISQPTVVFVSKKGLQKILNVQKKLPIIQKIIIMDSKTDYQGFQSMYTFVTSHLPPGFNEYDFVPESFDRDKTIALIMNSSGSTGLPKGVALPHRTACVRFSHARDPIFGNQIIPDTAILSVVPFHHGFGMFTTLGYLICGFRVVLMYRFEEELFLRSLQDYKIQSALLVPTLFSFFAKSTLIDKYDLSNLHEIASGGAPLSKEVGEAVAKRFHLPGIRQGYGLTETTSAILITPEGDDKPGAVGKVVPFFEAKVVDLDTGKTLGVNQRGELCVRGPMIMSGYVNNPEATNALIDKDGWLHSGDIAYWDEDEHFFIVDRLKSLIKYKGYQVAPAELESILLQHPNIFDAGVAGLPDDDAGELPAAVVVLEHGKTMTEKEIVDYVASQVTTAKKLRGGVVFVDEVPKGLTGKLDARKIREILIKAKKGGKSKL

Sequence of Focal adhesion kinase 1 (Homo sapiens) (Q05397 whole entry, looked up): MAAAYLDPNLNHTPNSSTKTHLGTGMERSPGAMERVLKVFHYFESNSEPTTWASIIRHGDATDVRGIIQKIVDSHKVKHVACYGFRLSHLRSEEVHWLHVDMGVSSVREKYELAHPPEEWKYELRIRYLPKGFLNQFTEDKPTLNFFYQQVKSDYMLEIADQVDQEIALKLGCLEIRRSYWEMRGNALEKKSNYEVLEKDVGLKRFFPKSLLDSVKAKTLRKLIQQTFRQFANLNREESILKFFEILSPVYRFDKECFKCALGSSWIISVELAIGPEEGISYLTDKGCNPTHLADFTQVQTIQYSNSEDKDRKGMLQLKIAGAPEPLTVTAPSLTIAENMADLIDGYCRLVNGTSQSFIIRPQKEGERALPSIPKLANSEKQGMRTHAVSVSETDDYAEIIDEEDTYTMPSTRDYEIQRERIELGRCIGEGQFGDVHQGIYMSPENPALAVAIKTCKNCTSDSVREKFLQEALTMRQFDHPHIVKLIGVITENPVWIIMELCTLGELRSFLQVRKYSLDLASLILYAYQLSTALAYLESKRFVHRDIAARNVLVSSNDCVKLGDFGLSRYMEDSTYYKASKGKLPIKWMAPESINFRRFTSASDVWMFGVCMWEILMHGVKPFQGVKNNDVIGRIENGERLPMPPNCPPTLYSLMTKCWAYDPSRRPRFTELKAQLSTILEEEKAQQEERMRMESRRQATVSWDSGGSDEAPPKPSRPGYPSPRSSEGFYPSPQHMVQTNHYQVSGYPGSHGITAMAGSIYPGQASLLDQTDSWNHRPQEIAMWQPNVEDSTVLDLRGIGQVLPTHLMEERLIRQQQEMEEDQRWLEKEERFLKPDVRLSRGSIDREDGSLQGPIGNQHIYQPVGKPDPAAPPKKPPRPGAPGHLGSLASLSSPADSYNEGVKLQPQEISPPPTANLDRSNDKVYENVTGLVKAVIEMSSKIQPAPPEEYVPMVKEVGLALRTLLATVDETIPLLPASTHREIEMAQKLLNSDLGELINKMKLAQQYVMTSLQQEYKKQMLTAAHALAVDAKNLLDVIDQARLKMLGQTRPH
Sequence of Fibroblast growth factor 2 (Homo sapiens) (P09038 whole entry, looked up): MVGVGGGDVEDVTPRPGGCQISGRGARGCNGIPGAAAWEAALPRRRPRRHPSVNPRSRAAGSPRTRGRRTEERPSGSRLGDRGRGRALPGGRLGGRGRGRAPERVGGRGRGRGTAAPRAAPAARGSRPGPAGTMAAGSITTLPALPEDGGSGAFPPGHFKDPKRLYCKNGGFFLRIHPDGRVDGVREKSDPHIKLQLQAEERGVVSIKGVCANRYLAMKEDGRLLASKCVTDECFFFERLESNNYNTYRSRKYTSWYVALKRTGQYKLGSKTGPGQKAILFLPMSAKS
Sequence of Follistatin (Homo sapiens) (P19883 whole entry, looked up): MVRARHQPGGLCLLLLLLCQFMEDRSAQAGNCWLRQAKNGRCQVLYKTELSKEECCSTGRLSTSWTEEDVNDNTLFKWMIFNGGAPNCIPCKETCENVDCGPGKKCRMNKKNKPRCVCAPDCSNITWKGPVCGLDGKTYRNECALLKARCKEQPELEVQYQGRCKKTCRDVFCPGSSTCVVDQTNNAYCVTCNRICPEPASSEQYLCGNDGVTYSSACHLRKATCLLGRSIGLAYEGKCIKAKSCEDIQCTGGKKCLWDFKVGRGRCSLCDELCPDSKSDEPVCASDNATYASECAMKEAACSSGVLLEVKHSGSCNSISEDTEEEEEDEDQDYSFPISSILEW

Structure (SMILES) | composite z-score [1] | composite z-score [2] | composite z-score [3] | composite z-score [4] | composite z-score [5] | composite z-score [6] | z-score [7] | composite z-score (Lefty1) | composite z-score [8] | z-score [9]
CN1C(=O)C2C=CC(C(O)c3ccc(I)cc3)N(N3CCCCC3)C2C1=O (stereo not given) | 1.09 | 1.21 | 0.578 | 0.924 | 1.24 | -0.148 | 0.158 | 0.459 | 1.2 | -1.05 (inactive)
COC(=O)[C@@]1(Cc2ccc(F)cc2)[C@H]2c3cc(C(=O)N(C)C)n(Cc4nc5ccccc5[nH]4)c3C[C@H]2CN1C(=O)c1ccccc1 | 1.11 | 1.28 | 0.187 | 0.843 | 0.526 | -0.634 | -0.0117 | -0.0816 | 0.488 | -0.625 (inactive)
COc1ccc(C(O)C2C=CC3C(=O)N(c4ccccc4)C(=O)C3N2Nc2ccc(C(C)C)cc2)cc1OCc1ccccc1 (stereo not given) | 0.893 | 1.17 | -0.149 | 0.973 | 1.22 | 0.254 | -0.182 | 0.094 | 1.22 | -1.96 (inactive)
C=CCOC(=O)[C@@H]1[C@H]2C(=O)O[C@H](c3ccccc3)[C@H](c3ccccc3)N2[C@H](c2ccc(OCCOC(=O)[C@@H]3C[C@@H]4C(=O)N[C@@H](CCCCN(C)C)C(=O)N4[C@@H]3c3ccc(O)cc3)cc2)[C@@]12C(=O)Nc1ccc(I)cc12 | 1.13 | 0.799 | 0.338 | 0.177 | 1.2 | 1.34 | -1.78 | 0.844 | 0.542 | -2.62 (inactive)
CCCCN1CC=CC23O[C@@H]4/C=C\CCC(C)OC(=O)C4[C@H]2C(=O)N(CCCCCO)[C@@H]3C1=O (stereo not given in full) | -0.383 | -0.69 | -0.883 | -0.773 | -1.13 | -0.781 | -0.175 | -0.234 | -0.245 | 0.762 (inactive)
C=CCN1C(=O)[C@]2(O[C@H](CCO)[C@@H]([Si](C)(C)c3ccc(OC)cc3)[C@@H]2C)c2cc(N3C(=O)c4cccc5cccc3c45)ccc21 | 0.987 | 0.98 | 1.05 | 0.541 | 0.644 | 0.65 | -0.855 | 0.777 | 0.393 | -0.225 (inactive)
CN1C(=O)C2C=CC(C(O)C3CCCCC3)N(Nc3ccc([N+](=O)[O-])cc3[N+](=O)[O-])C2C1=O (stereo not given) | 1.08 | 1.25 | 0.622 | 1.02 | 1.07 | 0.0734 | 1.37 | 0.182 | 0.497 | 0.799 (inactive)
CCCC=C(CCC)[C@@H](NS(=O)(=O)c1cccs1)c1ccc(C(=O)OC)cc1 | 1.16 | 1.17 | 0.496 | 1.02 | 0.825 | -0.186 | -2.96 | -0.3 | 1.17 | 0.917 (inactive)
COCCOC(=O)N1C(=O)[C@@]2(c3cc(C#Cc4ccc(OC)cc4)ccc31)[C@H](c1ccccc1OCCO)N1[C@H](c3ccccc3)[C@H](c3ccccc3)OC(=O)[C@H]1[C@@H]2C(=O)N1CCN(c2ncccn2)CC1 | 2.12 | 1.18 | 0.863 | -0.134 | 0.803 | 0.404 | -1.18 | 0.361 | 0.816 | -1.1 (inactive)
CC1CC/C=C\[C@H]2OC34C=CCN(c5ccc(Cl)cc5)C(=O)[C@H]3N(CCO)C(=O)[C@]4(C)C2C(=O)O1 (stereo not given in full) | 3.56 | -0.0955 | 1.67 | -1.84 | -0.338 | -0.492 | -0.259 | -0.49 | 0.811 | 0.259 (inactive)
CCOC(=O)C[C@H]1[C@H](OC(=O)Cc2ccc3c(c2)OCO3)[C@@H](NC(=O)c2ccc(-c3ccccc3)cc2)c2cc(OCCCO)ccc2N1C(=O)c1ccc2ccccc2n1 | 0.0542 | 0.242 | 0.179 | 0.368 | 0.46 | -0.0919 | -0.728 | 0.278 | 0.132 | 0.74 (inactive)
C[N+](C)(C)CCCCNC(=O)[C@H]1C[C@H]2C(=O)N[C@@H](Cc3ccccc3)C(=O)N2[C@H]1c1ccc(O)cc1 | 1.94 | -0.304 | -0.452 | 0.451 | 1.34 | 0.971 | 0.079 | 0.985 | 0.496 | -1.27 (inactive)
C=CC[C@]1(C(=O)N2CCCCC2)N=C(c2ccc(OCCCO)cc2)O[C@H]1c1ccccc1 | 2.2 | 1.19 | 0.702 | 0.928 | 1.3 | -0.165 | 1.48 | -0.395 | 0.676 | -0.728 (inactive)
C=C[C@H](COC(C)=O)N(C(=O)OC(C)(C)C)S(=O)(=O)c1ccc(Br)cc1 | 1.7 | 0.851 | 0.461 | -0.296 | 0.867 | 0.433 | 0.671 | 0.65 | 0.233 | -1.57 (inactive)
O=C1[C@H]2C=C(Br)[C@H](C[C@@H]2OCCCCO)[C@@]12CO2 | -0.0684 | -0.123 | -0.14 | -0.0973 | 0.324 | 0.108 | 0.137 | 0.17 | 0.0889 | 0.469 (inactive)
CCOC(=O)C=Cc1cc([N+](=O)[O-])ccc1O | -0.59 | -0.455 | -0.0779 | -0.429 | -0.907 | -0.652 | -2.31 | -0.83 | -0.0396 | 1.38 (inactive)
COc1ccc(C(=O)Nc2ccc(CN3C(=O)[C@@]4(O[C@@H](CCO)[C@H]([Si](C)(C)c5ccc(OC)cc5)[C@H]4C)c4ccccc43)cc2)cc1 | 1.42 | 0.97 | -0.0228 | 0.673 | 1.37 | 1.55 | -1.49 | 1.45 | 0.559 | -0.555 (inactive)
COc1ccc([Si](C)(C)[C@H]2[C@H](CC(=O)N3Cc4ccccc4C[C@H]3CO)O[C@@]3(C(=O)N(Cc4ccc(N5CCC5=O)cc4)c4ccccc43)[C@@H]2C)cc1 | 1.72 | 1.13 | 1.12 | 0.42 | 1.33 | 1.32 | 1.11 | 1.56 | 0.104 | 0.511 (inactive)
COc1ccc([Si](C)(C)[C@H]2[C@H](CCO)O[C@@]3(C(=O)N(C)c4c(Br)cc(C)cc43)[C@@H]2C)cc1 | 0.494 | 0.969 | 0.295 | 0.15 | 0.675 | 0.425 | -1.69 | 0.486 | 0.773 | 0.481 (inactive)
C=CCNC(=O)[C@H]1[C@@H]2C(=O)O[C@@H](c3ccccc3)[C@@H](c3ccccc3)N2[C@@H](c2ccc(OCCO)cc2)[C@]12C(=O)N(C(=O)OCCOC)c1ccccc12 | 2.75 | 1.25 | 0.389 | 0.962 | 1.33 | 1.53 | -0.134 | 0.807 | 0.789 | 0.122 (inactive)
C=C(CCCC)C(=O)CC[C@H](OC(C)=O)c1cccc(OCCO)c1 | -0.393 | -0.755 | 0.5 | -1.29 | -0.732 | -0.546 | -0.299 | -0.492 | -0.881 | 0.0336 (inactive)
N#Cc1ccc(NN2C(C(O)c3c(F)cccc3Cl)C=CC3C(=O)N(c4ccccc4)C(=O)C32)cc1 (stereo not given) | 2.29 | 1.21 | 0.377 | 0.973 | 1.23 | 0.407 | -0.36 | -0.0219 | 0.997 | -0.671 (inactive)
O=C1OCCC/C=C\[C@H]2OC34C=CCN(Cn5nnc6ccccc65)C(=O)[C@H]3N(CCCCCCO)C(=O)[C@@H]4C12 (stereo not given in full) | 0.919 | -0.776 | 0.326 | -2.01 | -0.686 | -1.58 | 1.05 | -0.394 | 0.727 | -0.254 (inactive)
CCCCc1cn(C[C@H](Cc2ccccc2)NC(=O)N[C@H](CO)CCc2oc(C(C)=O)c(C(=O)OC)c2C(=O)OC)nn1 | 0.97 | 1.2 | 0.54 | 0.921 | 1.18 | 0.866 | -0.419 | 1.16 | 0.445 | 1.29 (inactive)
COC(=O)c1c(CC[C@@H](CO)NC(=O)N2CCC[C@H]2Cn2cc(-c3ccccn3)nn2)oc(C(C)=O)c1C(=O)OC | 0.0014 | 0.282 | 0.16 | -0.975 | -0.0633 | 0.123 | -0.53 | 0.427 | 0.0776 | 0.793 (inactive)
CCCCCCC#C[Si](O[C@H](c1ccccc1)c1cn([C@H](CO)Cc2ccccc2)nn1)(C(C)C)C(C)C | 0.355 | -0.116 | -0.074 | -1.29 | -0.193 | -0.489 | -0.319 | 0.65 | 0.207 | 0.751 (inactive)
CC1CC/C=C\[C@H]2OC34C=CCN(Cn5nnc6ccccc65)C(=O)[C@H]3N(C(CO)C(C)C)C(=O)[C@@H]4C2C(=O)O1 (stereo not given in full) | 1.63 | 0.19 | 0.0406 | 0.422 | -0.311 | -0.464 | -0.408 | -0.2 | 1.09 | 0.178 (inactive)
CC(C)OC(=O)C=C1C[C@@H](c2ccccc2C(F)(F)F)O[C@@H](c2ccccc2C(F)(F)F)O1 | 0.209 | 0.737 | 0.554 | 0.183 | -0.0154 | 0.179 | 1.81 | 0.109 | 0.127 | 0.464 (inactive)
COc1ccc([C@H]2OC[C@@H]3CC4(CC=CC4)C(=O)N32)cc1 | -0.648 | 0.828 | 0.282 | -0.163 | 1.4 | 0.848 | -0.661 | 1.35 | -0.284 | -0.573 (inactive)
